Screens from PubChem BioAssay.
3T3 cytotox = kills NIH 3T3 cells; NIH 3T3 viability, CellTiter-Glo ATP luminescence, 48-72 h; Potency, µM (highest dose often 96.7 µM), inactives show at the top dose activity change, negative = cytotoxicity, most hits filed as inhibitors; actives 4.3% (n = 94,000); further: nearly all actives have a fitted effect of over 55% in size
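Viability of NIH 3T3 cells after 48 or 72 hr compound treatment at 37 °C was assessed by CellTiter-Glo, with luminescence imaged following a 10 min room-temperature step.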
hNpr1 antagonist = human Npr1 receptor antagonism | P16066 | HEK293 hNpr1 GloSensor cGMP, ANP-stimulated luminescence | Potency, µM (series often up to 46.3 µM), inactives show at the top dose activity change, negative = inhibition, actives largely listed as inhibitors | actives 1.6% (n = 76,000) | AID 1347048; calls by dose curve; further: nearly all actives have a fitted effect of over 60% in size
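Compound pre-incubated 30 min at room temperature on GloSensor-loaded HEK293 cells stably carrying hNpr1 and the pGS-40F cGMP biosensor. Stimulation uses hNppA at 0.1 nM final; luminescence is taken at baseline and 20 min post-agonist.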
HEK293 tox = cytotoxic compounds in HEK 293 cells | HEK 293 viability, ATP luminescence (CellTiter-Glo), 48-72 h | Potency, µM (series often up to 115 µM), inactives show at the top dose activity change, negative = cytotoxicity, actives largely listed as inhibitors | actives 6.6% (n = 94,000); further: nearly all actives have a fitted effect of over 60% in size
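HEK 293 seeded at 250 cells/well receive compound via pintool. After 48 or 72 hr at 37 degree Celsius, 5% CO2 and 95% humidity, CellTiter-Glo is dispensed and luminescence read following 10 min at room temperature.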
FLuc inh = inhibitors of firefly (Photinus pyralis) luciferase | P08659 | purified P. pyralis luciferase, luminescence, biochemical | Potency, µM (highest dose often 115 µM), most hits filed as inhibitors | actives 2.5% (n = 76,000) | AID 1347043; further: nearly all actives have a fitted effect of over 65% in size
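Biochemical qHTS: compound (6-point titration) added to 10uM D-luciferin plus 10uM ATP in Tris acetate pH 7.5 buffer with Mg, Tween-20 and BSA, then purified enzyme at 10nM; light output imaged.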
The depositor's hits bear a star; i = inactive; ? = inconclusive; . = no result given; [ ] = dose if it differs, or a comment. This is a sample that favours compounds with a hit; in the whole collection about 11% have one here. Unless noted, the call rests on the fitted dose curve; in most records, active means well fitted curve in the direction sought with a large enough effect; inconclusive means small, poorly fitted or top-dose-only effect, or another doubt; inactive means no such curve, though single readings can be large; an effect the other way counts as inactive or inconclusive. On the % scale 0 is the no-effect control and ±100 the full control effect; potency means the concentration at half of the fitted maximal effect.

SMILES	3T3 cytotox	hNpr1 antagonist	HEK293 tox	FLuc inh
COCCN(Cc1nccs1)C(=O)c1cnc(-c2ccccn2)[nH]c1=O	?	3%	40µM*	i
CC(=O)N1CCN(c2ccc3nnc(C)n3n2)CC1	-11%[138 µM]	.	i	.
COc1ccc(-c2cc(C(=O)N3CCOCC3)c3c(C4CCNC4)nn(C)c3n2)cc1 (centres undefined)	-30%	.	-25%	.
CCOCCCNC(=O)c1cccc(-c2ccc(OC)nn2)c1	?	.	-19%[172 µM]	.
COc1ccc(C(=O)N2CCCN(c3cc(-c4ccc(OC)cc4)[nH]n3)CC2)cc1	-27%	-21%	?	i
CN(Cc1cnn(C)c1)C(=O)c1csc2nc(-c3cccc(C(F)(F)F)c3)cn12	?	3%	?	?
COc1cccc(CCC(=O)N2CCCN(c3cc(-c4ccc(Cl)cc4)[nH]n3)CC2)c1	35µM*	?	?	i
COc1cc(OC)c(CNC(=O)c2c(C)noc2-c2cccs2)c(OC)c1	?	-3%	79µM*	i
COc1ncccc1-c1nccc2c(=O)cc(N(C)C3CCOCC3)oc12	?	-4%[70.6 µM]	-18%[172 µM]	i
CC1=C[C@@H](CNCc2ccncc2)[C@H](C(C)C)C[C@H]1Cc1nnc(-c2ccc([N+](=O)[O-])cc2)o1	?	-6%	40µM*	i
CC1=C[C@@H](CNC(=O)Cn2cnnn2)[C@H](C(C)C)C[C@H]1Cc1nc2ccccc2n1C	89µM*	?	?	i
O=C1NC2(CCN(Cc3ccc(OC(F)(F)F)cc3)C2)Oc2ccccc21 (centres undefined)	?	8%	?	i
COc1cccc(CNC(=O)c2c[nH]c3ncccc23)c1	?	5%[70.6 µM]	-15%[172 µM]	40µM*
COc1ccc(C(=O)N[C@@H]2CN(C(=O)Nc3ccccc3)CCC[C@H]2O)cc1	?	-4%[70.6 µM]	?	i
Cc1ccsc1C(=O)N1CCC[C@H](n2c(=O)n(CC3CC3)c3cccnc32)C1	?	-23%	25µM*	i
CC(C)CCNC(=O)N1CCCC(c2noc(COc3ccccc3)n2)C1 (centres undefined)	?	-30%	?	i
O=C1Nc2ccccc2C12CCN(Cc1ccccc1)C2 (centres undefined)	-12%[138 µM]	.	-26%[172 µM]	.
COC(=O)[C@@H]1CCCN1c1ccc(-c2nc(-c3ccccc3F)no2)cn1	?	14µM*	40µM*	?
O=C1Nc2ccc(-c3cccc(C(F)(F)F)c3)cc2C(=O)N2CCN(C(=O)c3cccc(F)c3)C[C@H]12	?	-4%	32µM*	?
Cc1ccc([S+](=O)([O-])N2CCC(C(=O)N3CCC(c4nc5ccncc5[nH]4)C3)CC2)cc1 (centres undefined)	-9%	.	i	.
CN1CCN(C(=O)c2ccc3oc(-c4ccncc4)nc3c2)CC1	-12%[138 µM]	.	1%[172 µM]	.
O=C(Cc1c[nH]c2ncc(-c3ccccc3)cc12)NCCc1ccccc1	?	?	?	i
CN(Cc1ccccc1)C(=O)C[C@@H]1CCNC[C@@H]1Cc1cc(CN(C)c2ccccc2)on1	79µM*	-15%	?	i
Cc1ccc(C2Cn3nnc(C(=O)N4CCC(C(=O)NCc5cccs5)CC4)c3CO2)cc1 (centres undefined)	3%	3%	5%	35µM*
CN1CCCC2(CCN(C(=O)CCCOc3ccccc3)C2)C1=O (centres undefined)	0%	1%	-2%	28µM*
SMILES	3T3 cytotox	hNpr1 antagonist	HEK293 tox	FLuc inh
Cc1cccc(NC(=O)c2ccc(CN3C(=O)NC4(CCOCC4)C3=O)cc2)c1	-4%	-25%	?	?
Cc1noc(C)c1-c1cc2c(cc(C)n2C)c(-c2cccc(CO)c2)n1	45µM*	-20%[70.6 µM]	?	i
O=C(c1ccccc1)N1CCCC(C(=O)N2CCC(N3CCOCC3=O)CC2)C1 (centres undefined)	-4%	.	4%	.
COc1cccc(CC(=O)Nc2ccc3c(N4CCCCC4)ncnc3c2)c1	?	?	32µM*	i
COc1cccc(CCC(=O)N2CCC(Cc3nc(C4CCOCC4)no3)CC2)c1	-9%	-17%	-9%	i
CC(C)CCN1CC(CN[S+](=O)([O-])c2ccccc2)C2(C1)CN(c1ccccc1)C2 (centres undefined)	45µM*	-17%[70.6 µM]	?	i
